Legend:
Conditions in all cases: concentration: 1 μM, replicates: in singlicate; n = 1
EPHA7 = test system: EPHA7
EPHA8 = test system: EPHA8
EPHB1 = test system: EPHB1
EPHB2 = test system: EPHB2
EPHB3 = test system: EPHB3
EPHB4 = test system: EPHB4
EPHB6 = test system: EPHB6
ERBB2 = test system: ERBB2
ERBB3 = test system: ERBB3
ERBB4 = test system: ERBB4
ERK1 = test system: T1, ERK1
T1 construct: gene MAPK3

ERK2 = test system: T2, ERK2
T2 construct: gene MAPK1

ERK3 = test system: T3, ERK3
T3 construct: gene MAPK6

ERK4 = test system: T4, ERK4
T4 construct: gene MAPK4

ERK5 = test system: T5, ERK5
T5 construct: gene MAPK7

ERK8 = test system: T6, ERK8
T6 construct: gene MAPK15

ERN1 = test system: ERN1
FAK = test system: T7, FAK
T7 construct: gene PTK2

FER = test system: FER
FES = test system: FES
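Also: KINOMEscan kinase panel screen.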

Row | Structure (SMILES) | %Inh (EPHA7) | %Inh (EPHA8) | %Inh (EPHB1) | %Inh (EPHB2) | %Inh (EPHB3) | %Inh (EPHB4) | %Inh (EPHB6) | %Inh (ERBB2) | %Inh (ERBB3) | %Inh (ERBB4) | %Inh (ERK1) | %Inh (ERK2) | %Inh (ERK3) | %Inh (ERK4) | %Inh (ERK5) | %Inh (ERK8) | %Inh (ERN1) | %Inh (FAK) | %Inh (FER) | %Inh (FES)
1 | Cc1ccc(C(=O)Nc2ccc(Nc3ccnc4cc(-c5nccs5)ccc34)cc2O)cc1.Cl [GW494702] | 0% | 0% | 11% | 21% | 20% | 12% | 50% | 42% | 21% | 10% | 0% | 0% | 0% | 0% | 0% | 11% | 0% | 0% | 34% | 24%
2 | Cc1ccc(C(=O)N2CC[C@@H](O)C2)cc1-n1c(C)cc(OCc2ccc(F)cc2F)c(Br)c1=O | 0% | 85% | 84% | 8% | 0% | 0% | 92% | 36% | 0% | 35% | 0% | 0% | 0% | 9% | 0% | 0% | 0% | 0% | 1% | 0%
3 | O=C(NC1CCN(c2ccnc(Nc3ccc(F)cc3)n2)C1)c1cc2ccccc2s1 (stereo not shown) [GSK1379716] | 7% | 14% | 9% | 18% | 17% | 15% | 0% | 42% | 22% | 28% | 4% | 23% | 1% | 31% | 0% | 0% | 0% | 0% | 44% | 12%
4 | Nc1n[nH]c2cnc(-c3ccccc3)cc12 [SB-642124] | 65% | 51% | 19% | 40% | 16% | 18% | 0% | 0% | 0% | 24% | 0% | 0% | 0% | 25% | 0% | 6% | 13% | 0% | 0% | 0%
5 | c1ccc(-c2n[nH]cc2Nc2ccnc3ccccc23)nc1 [GW694077] | 11% | 21% | 18% | 0% | 1% | 0% | 0% | 0% | 4% | 0% | 0% | 0% | 7% | 0% | 0% | 25% | 22% | 0% | 0% | 0%
6 | COCCOCCOc1cc2ncc3c4ccc(C#N)cc4[nH]c3c2cc1OC | 11% | 9% | 6% | 23% | 11% | 25% | 56% | 34% | 0% | 0% | 9% | 6% | 2% | 0% | 0% | 36% | 0% | 16% | 0% | 17%
7 | FC(F)(F)c1ccc(/C=C/c2cncnc2Nc2ccc3[nH]c(Cc4ccccc4)nc3c2)cc1 [GW709199] | 0% | 1% | 9% | 7% | 5% | 37% | 0% | 69% | 69% | 72% | 0% | 0% | 0% | 9% | 12% | 21% | 0% | 21% | 0% | 38%
8 | COc1cccc(C2=C(Nc3ccc(Cl)c(C(=O)O)c3)C(=O)NC2=O)c1 [SB-390769] | 0% | 15% | 0% | 23% | 10% | 10% | 100% | 28% | 5% | 0% | 10% | 0% | 0% | 19% | 0% | 0% | 100% | 0% | 7% | 0%
9 | COC(=O)Nc1nc2ccc(Oc3ccc(NC(=O)Nc4cc(C(F)(F)F)ccc4F)cc3)cc2n1C.Cl [GW692089] | 72% | 91.5% | 35% | 43% | 17% | 48% | 67% | 28% | 29% | 4% | 0% | 0% | 0% | 0% | 0% | 72% | 0% | 0% | 21% | 3%
10 | COc1cc(Nc2nccc(-c3c(-c4cccc(NC(=O)c5c(F)cccc5F)c4)nn4ncccc34)n2)cc(OC)c1OC [GSK327238] | 9% | 56% | 35% | 93% | 0% | 15% | 97.4% | 98.6% | 96% | 99.4% | 6% | 15% | 3% | 29% | 68% | 0% | 30% | 38% | 77% | 50%
11 | Oc1cc(Nc2ccnc3cc(I)ccc23)ccc1F [GW552771] | 0% | 49% | 39% | 14% | 4% | 45% | 24% | 22% | 0% | 36% | 0% | 0% | 0% | 0% | 0% | 11% | 0% | 0% | 11% | 0%
12 | CN1CCN(CCCNc2nccc(-c3c(-c4ccc(F)cc4)nn4cc(C(F)(F)F)ccc34)n2)CC1 [GW621581] | 0% | 15% | 13% | 0% | 0% | 9% | 26% | 0% | 0% | 0% | 0% | 0% | 0% | 5% | 0% | 31% | 0% | 0% | 0% | 0%
13 | COc1ccc(Nc2nccc(N3CCC(NC(=O)Nc4cccc(OC)c4)C3)n2)cc1 (stereo not shown) [GSK1379742] | 6% | 11% | 9% | 0% | 12% | 0% | 9% | 34% | 4% | 0% | 0% | 0% | 9% | 0% | 0% | 36% | 0% | 0% | 26% | 9%
14 | CC(=O)Nc1nc2cnc(Nc3cc(NC(=O)c4cccc(C5(C#N)CC5)c4Cl)ccc3C)nc2s1 | 0% | 55% | 10% | 50% | 10% | 34% | 64% | 14% | 7% | 4% | 0% | 14% | 13% | 0% | 3% | 0% | 28% | 0% | 0% | 12%
15 | COc1cc(Nc2ncc3c(C)nc(-c4cc5ccccc5[nH]4)n3n2)cc(OC)c1OC [GW869516] | 0% | 4% | 58% | 36% | 0% | 47% | 0% | 14% | 26% | 34% | 0% | 0% | 42% | 38% | 7% | 0% | 0% | 6% | 0% | 0%
16 | Cl.Cl.NCC(C(=O)Nc1cc(Br)c(-c2ccnc3[nH]ccc23)s1)c1ccccc1 (stereo not shown) [GSK1269851] | 0% | 13% | 0% | 0% | 27% | 42% | 1% | 5% | 0% | 52% | 6% | 0% | 0% | 6% | 0% | 74% | 18% | 0% | 18% | 38%
17 | CCn1c(-c2nonc2N)nc2c(C#CC(C)(C)O)nc(OC[C@H](N)c3ccccc3)cc21 [GSK943949] | 0% | 0% | 8% | 0% | 0% | 0% | 28% | 12% | 0% | 0% | 0% | 3% | 0% | 0% | 0% | 7% | 4% | 0% | 0% | 0%
18 | Cc1cccc(NC(=O)Nc2ccc(Oc3ncnc4ccn(C)c34)cc2)c1 | 18% | 0% | 6% | 0% | 21% | 0% | 91% | 49% | 0% | 12% | 0% | 20% | 0% | 0% | 0% | 12% | 0% | 5% | 0% | 0%
19 | CN(C)Cc1ccc(-c2ccc3c(Nc4ccc(Oc5ccccn5)cc4)ccnc3c2)o1 [GW567148] | 0% | 13% | 0% | 0% | 30% | 0% | 97.4% | 45% | 98.9% | 0% | 0% | 0% | 0% | 0% | 0% | 23% | 0% | 0% | 20% | 5%
20 | c1ccc(Oc2ccc(Nc3ccnc4cc(-c5ccc(CNCCN6CCOCC6)o5)ccc34)cc2)nc1 [GW567145] | 0% | 7% | 0% | 5% | 0% | 0% | 98% | 44% | 98.4% | 7% | 0% | 0% | 0% | 0% | 0% | 0% | 26% | 0% | 0% | 5%

From PMC5540273 (PLoS ONE, 2017)
